The results in this text go back to article PMC5540273 (PLoS ONE, 2017).

Values joined by “and” are separate entries in the source; they are usually repeats but may differ in a detail not shown here. Identical values can stand only once. Some results are limits rather than exact numbers.
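Further: kd values determined as follow-up on hits from a single-replicate KINOMEscan panel screen.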

For one test, the system named is TNIK.
With `CCC(CC)(CC)n1cnc2c(N)ncnc21` [SKF-97620], the dissociation constant (Kd) (as a rule, the concentration at which binding is half-saturated) is > 10000 nM.
Still for that read-out and setting: as for `Fc1ccc(Nc2nccc(-c3c(-c4ccc(Cl)cc4)nn4ncccc34)n2)cc1F` [GW829058], the figure is > 10000 nM; as for `Clc1ccc(-c2cc(-c3c[nH]nc3-c3ccccn3)ccn2)cc1` [GW681251], 390 nM; as for `Nc1nc(-c2cccnc2)c(-c2ccnc3ccccc23)s1` [GW684083], > 10000 nM.

For the next test, the system named is TYK2(JH2domain-pseudokinase).
`COc1ccc(-c2oc3ncnc(N)c3c2-c2ccc(OC)cc2)cc1` [SB-589132] showed a Kd of 1600 nM.
Regarding `CN1c2ccc(-c3ccc(C(=O)NCCO)cc3)cc2-c2[nH]ncc2S1(=O)=O`, the Kd came to 130 nM.
On the same count and under the same terms, the value for `CC(=O)Nc1n[nH]c2ncc(-c3ccccc3)cc12` [SB-548492] was 580 nM.

The subject of a further test is T1, p38-alpha.
T1 construct: gene MAPK14
Compound `COc1ccc(NC(=O)c2ccc(-c3cc(-c4nnc(C)o4)ccc3C)cc2)cc1` [GW595885] returned a Kd of 180 nM.
The same measure, in the same setting: as for `COc1ccc(-c2nc3n(c2-c2ccncc2)CCC3)cc1` [SKF-104493], the figure is 220 nM and 130 nM; as for `CNc1nccc(-c2c(-c3ccc(F)cc3)ncn2C2CCN(C)CC2)n1` [SB-222903], 53 nM; as for `CN1CCC(n2cnc(-c3ccc(F)cc3)c2-c2ccnc(NC3CCNCC3)n2)CC1` [SB-229482], 220 nM.
The compound `NC(=O)c1sc(-n2cnc3ccccc32)cc1OCc1ccccc1F` [GSK1024306] returned a Kd of 280 nM.
The same measure, in the same setting: as for `COc1cc2c(Nc3cccc(NC(=O)c4ccccc4)c3)ncnc2cc1OCCCN1CCOCC1` [GSK223810], the figure is 440 nM; as for `CC(C)N1CCC(n2cnc(-c3ccc(F)cc3)c2-c2ccnc(N)n2)CC1` [SB-223132], 160 nM.
